# Data as given in paper PMC7819943, “Rice protein-binding microarrays: a tool to detect cis-acting elements near promoter regions in rice”.
# Over roughly 68,000 sequences, “fluorescence intensity (a.u.)” has its median near 9,100; the highest 2% begin near 16,000. The full list was thinned out, with the highest values kept by preference.
# Biological target: OsWRKY34 (Oryza sativa, UniProt Q0JBA9 1-250)
# Assay: protein-binding microarray (RPBM); PBS, 2% BSA, 51.3 ng/ul salmon testes DNA, 50 uM zinc acetate, 200 nM TF, 25 C, 1 h; high values mean tight binding
# Details: protein: recombinant; tags: N-terminal polyhistidine and DsRed monomer fusion (pET32a); label: CyDye5-dUTP incorporated in the synthesized complementary strand; 3' TTTTT single-stranded linker to array surface; dsDNA, one strand shown
# Summary of the method: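 Using Ni–NTA, transcription factors fused N-terminally to polyhistidine and DsRed were purified after expression in E. coli BL21-CodonPlus. These were incubated at 200 nM with a blocked, double-stranded custom Agilent array for 1 h at 25 °C in a buffer containing 50 µM zinc acetate, and the array was washed. The binding signal is per-feature fluorescence intensity (arbitrary units) on an Axon 4000B scanner.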
# Sequence of OsWRKY34 (Q0JBA9 entry or part of it): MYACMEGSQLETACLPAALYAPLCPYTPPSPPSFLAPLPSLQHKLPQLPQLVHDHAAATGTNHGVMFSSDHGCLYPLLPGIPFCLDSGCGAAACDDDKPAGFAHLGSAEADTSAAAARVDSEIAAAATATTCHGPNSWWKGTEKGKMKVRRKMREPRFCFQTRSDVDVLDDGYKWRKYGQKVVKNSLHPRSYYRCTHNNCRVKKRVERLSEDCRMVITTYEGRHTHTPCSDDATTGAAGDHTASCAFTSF
row,Sequence,binding signal
1,ATTTTTATAGTATTACATCTACGTGTAAAGTTTCATCTTTCGGAGTCACCTAGTGCAG,8260 fluorescence intensity (a.u.)
2,GCCGTTAACTTTTTTAAATATGTTTGACCGTTCGTCTTATCGGAGTCACCTAGTGCAG,10800 fluorescence intensity (a.u.)
3,GGCGGGGCGGATCCGAGGGGCGAAGTGGGTCGGGCGGCGGCGGAGTCACCTAGTGCAG,9480 fluorescence intensity (a.u.)
4,AATCTGTTTTTTGCTTTTTTGCCCTTTTCACGGTTTTTCCCGGAGTCACCTAGTGCAG,10800 fluorescence intensity (a.u.)
5,TTGGGAGGGATGGGGCGGTGGTTAGGGGATGAGCGGAGGACGGAGTCACCTAGTGCAG,13200 fluorescence intensity (a.u.)
6,GTGGTTTCATCTATTTTGTGTTGTTTACTCGTATCTGTTACGGAGTCACCTAGTGCAG,10600 fluorescence intensity (a.u.)
7,TTACACATTTCTTTTTCATCACTGCTGATATGTTATCCTTCGGAGTCACCTAGTGCAG,9940 fluorescence intensity (a.u.)
8,GCTCCACCTACTCCGCTCCCCTCTGCTCGGCTGCTCCCATCGGAGTCACCTAGTGCAG,8470 fluorescence intensity (a.u.)
9,CTCTTGAACGTTGTCGCCCGCCGTTTCCCGCCGCTGTCTCCGGAGTCACCTAGTGCAG,18200 fluorescence intensity (a.u.)
10,GGGTTCACCACCAAACTCGCCACCTATAAACGCTCCTCGCCGGAGTCACCTAGTGCAG,9030 fluorescence intensity (a.u.)
11,TCCTTAGCTCCGCGGATTTGTTCACCATCACCACCATCACCGGAGTCACCTAGTGCAG,8780 fluorescence intensity (a.u.)
12,TGTTGTGTGTTAGTTGTGGTGGTAGCATTTTTTCCTGGTACGGAGTCACCTAGTGCAG,13000 fluorescence intensity (a.u.)
13,TGCCCGACTTGGCTTTCTCCTCCTCTCTCCTCCCGCAACCCGGAGTCACCTAGTGCAG,8600 fluorescence intensity (a.u.)
14,TTGGTGGGTGGCGCGGTGGCCGGACCTGGGGTGGTGGGCGCGGAGTCACCTAGTGCAG,15900 fluorescence intensity (a.u.)
15,GGCTCGGGGCGGCGGAATCATGGGCGATTGGGGCGGCAACCGGAGTCACCTAGTGCAG,22500 fluorescence intensity (a.u.)
16,AGTGACCCTTATCTCTTCACCTATCTCTCTCCCTTCCCCTCGGAGTCACCTAGTGCAG,9580 fluorescence intensity (a.u.)
17,GCCTCTGCCAGCCGACGGCCGTTCGGCCCTCCGCGCACGCCGGAGTCACCTAGTGCAG,8320 fluorescence intensity (a.u.)
18,CTCTGACCATATATCACGTTCTACGTCCAGGTCAAATCACCGGAGTCACCTAGTGCAG,8730 fluorescence intensity (a.u.)
19,GAGCTTCCTATCGCGCCGCCGCGTGCGTACGTGTTTGATCCGGAGTCACCTAGTGCAG,11000 fluorescence intensity (a.u.)
20,GGTTGGGTGTTTTTGCTTCTCTTGTAGTCTTTGTGTAGAACGGAGTCACCTAGTGCAG,21500 fluorescence intensity (a.u.)
21,TTACTTGTACTGTTTGACTATTCGTCTTATTCCAAAAAAACGGAGTCACCTAGTGCAG,8820 fluorescence intensity (a.u.)
22,GTTTCATAATCCTGTGTTCTTTTTGTTTACTATGGTTTTGCGGAGTCACCTAGTGCAG,11000 fluorescence intensity (a.u.)

row,Sequence,binding signal
1,ATCTTTTTACCCAATTCTTGATCACTCTTCTTGGTCGTTCCGGAGTCACCTAGTGCAG,8060 fluorescence intensity (a.u.)
2,TCATTATGGTGTTTCTTAATTGCTTTTTTCTTTTTATTATCGGAGTCACCTAGTGCAG,8300 fluorescence intensity (a.u.)
3,ATTTCTCTTGCCTATGTTTTCATTTTGCAATTATTTTTGTCGGAGTCACCTAGTGCAG,10500 fluorescence intensity (a.u.)
4,CCACTGCATACCAACACCAACCACTGTACTAGCACTACTACGGAGTCACCTAGTGCAG,8980 fluorescence intensity (a.u.)
5,TTTTTTTCTCCTCATTATTCTTCTTTTCTTTCTCTATATTCGGAGTCACCTAGTGCAG,9180 fluorescence intensity (a.u.)
6,CGCTCACTCGGTTTGGTTTGGTTTGGATTGTATTGGGTTGCGGAGTCACCTAGTGCAG,39200 fluorescence intensity (a.u.)
7,TCCGTGTCCAATGTTTGACCATCCGTCTTATTTAAAAAAACGGAGTCACCTAGTGCAG,8070 fluorescence intensity (a.u.)
8,TACTTATATTTACTTGCAGATCAGTTGCCTGCCAATACCGCGGAGTCACCTAGTGCAG,8390 fluorescence intensity (a.u.)
9,CCTCCCTTGTTTTCTGTACCAATACGTGATGCACCGGTCTCGGAGTCACCTAGTGCAG,8440 fluorescence intensity (a.u.)
10,AGATGACGCCGTTGACTTTTTCTTACATATTTGACCATTCCGGAGTCACCTAGTGCAG,25400 fluorescence intensity (a.u.)
11,CACCATTGACTTTTTAGCACATGTTTGACCGTTCGTCTTACGGAGTCACCTAGTGCAG,14800 fluorescence intensity (a.u.)
12,GTCGGGCGGGAGCGGTGCAGGGTGGAGGAGGTGGGCGGGGCGGAGTCACCTAGTGCAG,22900 fluorescence intensity (a.u.)
13,TTCGCCGTGTTACTGTAGCTCAAATCTCTAGCTTCCCCAACGGAGTCACCTAGTGCAG,9240 fluorescence intensity (a.u.)
14,GCGGGAGGAGAGCGGCGGGCGGCGGGCGGCGGCGGCTGTGCGGAGTCACCTAGTGCAG,9520 fluorescence intensity (a.u.)
15,GCATTTCCAGGCCCACGGAAGCCACGCTTCTTCTCCAGCGCGGAGTCACCTAGTGCAG,8060 fluorescence intensity (a.u.)
16,GTTCCCAACGGTCACCTCGTCGTCGTTGCCAAATCTGCCACGGAGTCACCTAGTGCAG,8670 fluorescence intensity (a.u.)
17,TTTTTTTCTTTCCGTATCTTTTTCTTTTTTTGGTTTTTTACGGAGTCACCTAGTGCAG,8410 fluorescence intensity (a.u.)
18,TACACCGTCCCAACCGGCTTTGTTTGACTTGTCCGACCAGCGGAGTCACCTAGTGCAG,8330 fluorescence intensity (a.u.)
19,CAACCCCACCGCCGCCGCCGCAAACCGTCTCGCCGTCGCCCGGAGTCACCTAGTGCAG,11600 fluorescence intensity (a.u.)
20,ACCCACCACATCGACGCGACCACACTCCACACAAGCCATGCGGAGTCACCTAGTGCAG,10100 fluorescence intensity (a.u.)
21,GTTGACTTTTTGATTAACGTTTGACCATTCGTTTTATTCACGGAGTCACCTAGTGCAG,9480 fluorescence intensity (a.u.)
